# Assay outcomes from PubChem BioAssay.
# Most compounds without a hit are left out; they make up all but 3.1% or so of the library.
# esBAF inh – blocks esBAF chromatin remodeling in mouse ES cells; Bmi1-luciferase knock-in reporter, 24 h; 100% = twice the neutral-well signal; actives 2% (n = 350,000); AID 602393; reporter increase, % at 12.5 µM; in the data active means activation above about 40%; inconclusive means no clear call, values can overlap the other calls;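 further: a rise in the Bmi1 reporter signal indicates esBAF inhibition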
# Rtt109 HAT inh – C. albicans Rtt109 histone acetyltransferase inhibition; Q5AAJ8; purified Rtt109/Vps75, ThioGlo CoA-SH fluorescence, 4 h; inhibition, % at 34.9 µM; actives 0.16% (n = 330,000);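 active means inhibition of at least 50% in every replicate; inconclusive means best replicate reaches 50% inhibition but some replicates fall short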
# Target sequence (Q5AAJ8 whole entry, looked up): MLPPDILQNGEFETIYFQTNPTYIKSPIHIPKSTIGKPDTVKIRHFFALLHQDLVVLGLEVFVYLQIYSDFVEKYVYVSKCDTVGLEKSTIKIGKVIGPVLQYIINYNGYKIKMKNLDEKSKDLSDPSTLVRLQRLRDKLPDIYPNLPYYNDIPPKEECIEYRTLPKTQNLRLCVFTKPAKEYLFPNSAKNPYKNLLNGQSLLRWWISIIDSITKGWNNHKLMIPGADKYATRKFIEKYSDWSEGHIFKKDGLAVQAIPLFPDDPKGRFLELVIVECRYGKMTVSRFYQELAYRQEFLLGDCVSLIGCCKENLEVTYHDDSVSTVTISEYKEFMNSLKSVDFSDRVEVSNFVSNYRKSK
# MITF act – activators of MITF-driven TRPM1 promoter activity in SK-MEL-5 cells. SK-MEL-5 TRPM1-promoter luciferase, 24 h; % of positive control, neutral wells = 0. activation, % at 12.5 µM. actives 0.75% (n = 300,000);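 active means mean activation of at least 80% with every replicate also reaching 80%; inconclusive means mean reaches 80% but some replicate falls short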
# Wnt act – Wnt/beta-catenin pathway activation. actives 1.2% (n = 300,000). activation, % at 9.35 µM. Wnt/beta-catenin reporter cell assay, activator, plate reader; in the data active means activation above about 30%, passing the limit was not always enough; inconclusive means no clear call, values can overlap the other calls
# C2C12 statin – protects C2C12 myotubes from simvastatin toxicity | ATP luminescence, 48 h; scaled: DMSO 0, geranylgeraniol control 100 | rescue of ATP level, % at 7.49 µM | actives 0.78% (n = 330,000) | AID 602340;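 active means mean ATP rescue above about 67%, or every replicate alone reaching that limit, limit read from the data, passing the limit was not always enough; inconclusive means no clear call, values can overlap the other calls; inactive means mean under the limit and some replicate under it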;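 further: myotubes were challenged with 10 µM simvastatin during compound exposure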
# Numbers stand for hits; - = inactive; ? = inconclusive; . = not tested or not shown.
SMILES,esBAF inh,Rtt109 HAT inh,MITF act,Wnt act,C2C12 statin
CCC1(c2ccc(F)cc2)NC(=O)N(CC(=O)NC2CC2)C1=O (stereo not given),.,-,-,31,-
Cc1ccc(C(=O)c2ccccc2C(=O)OCC(=O)N2CCCC2)cc1,42.9,-,-,-,-
O=[N+]([O-])c1cccc(N=NNc2cccc([N+](=O)[O-])c2)c1,.,.,.,-,.
Cc1ccc(S(=O)(=O)N[C@H]2CC[C@@H](CCNC(=O)Nc3ccc(Cl)cc3)O[C@H]2CO)cc1,45,.,.,.,-
CNC(=O)C[C@H]1CC[C@H]2[C@@H](COc3ccc(NC(=O)C(C)C)cc3C(=O)N2C)O1,-,.,.,.,-
Clc1nc2ccccc2cc1-c1nnn(-c2ccccc2Br)n1,41,-,-,-,-
COCCCN(C(C)=O)c1nc(-c2ccccc2)cs1,46,-,-,-,-
CCCCOC(=O)Nc1ccc(C(C)C)cc1,74.8,-,.,.,-
Cc1ccc(NCc2ccccc2)cc1,.,-,-,-,.
Cc1cnc(C(=O)OCC(=O)Nc2ccc(OCc3ccccc3)cc2)cn1,?,-,96,32,-
O=[N+]([O-])c1ccc(O)c(C=NN2CCCCC2)c1,.,.,.,-,.
CCCOC(=O)c1ccc(-c2ccc(C=O)o2)cc1,76,-,-,-,-
CO[C@@H]1CN(C)C(=O)c2ccc(NC(=O)c3cccc(F)c3)cc2OC[C@H](C)N(C)C[C@@H]1C,-,.,.,.,-
COc1ccc(-c2cc(C(=O)Nc3ccc4c(c3)OCO4)no2)cc1OC,-,-,-,-,-
CC(C)(C)c1ccc(C(=O)N2CCCC2)s1,47,-,-,-,-
CCn1c(SCC(=O)c2ccc(Cl)cc2)nnc1-c1ccoc1C,-,.,-,-,-
Cc1cc2cc3c(cc2nc1SCC(=O)N1CCOCC1)OCO3,-,-,.,-,-
COc1ccc(NC(=O)Nc2cccc3c2O[C@@H](CN(C)S(=O)(=O)c2cccs2)[C@H](C)CN([C@@H](C)CO)C3=O)cc1,-,.,.,.,.
Cc1ccc2[nH]c(C(=O)Nc3ccc(F)cc3)cc2c1,62,-,-,-,-
CC(C)NC(=O)N[C@@H]1C=C[C@@H](CC(=O)N2CCCCC2)O[C@H]1CO,-,.,.,.,-
CC1C(O)=C(c2nc3ccccc3[nH]2)C(=N)N1c1ccccc1 (stereo not given),48.0,-,-,.,-
COc1ccc(-c2nc3c(s2)CN(S(C)(=O)=O)CC3)cc1OC,-,-,.,-,-
COCC(=O)Nc1ccc2c(c1)OC[C@@H](C)N(CC1CC1)C[C@H](C)[C@H](OC)CN(C)C2=O,-,.,.,.,-
C[C@@H]1CN([C@@H](C)CO)C(=O)Cc2cc(NC(=O)Cc3cn(C)c4ccccc34)ccc2O[C@H]1CN(C)CC1CCCCC1,-,.,.,.,-
CC(C)Cc1ccc(-c2cc3nc(NCCCn4ccnc4)ccn3n2)cc1,61,.,.,-,-
SMILES,esBAF inh,Rtt109 HAT inh,MITF act,Wnt act,C2C12 statin
Cc1cnc(NC(=O)CCCNC(=O)c2ccc(Cl)cc2)s1,42,-,-,52,-
COc1cc(NC(=O)c2c(OC)cccc2OC)ccc1NC(=O)c1cc2ccccc2o1,?,-,93.0,-,-
C[C@@H]1CN([C@H](C)CO)C(=O)c2cc(NC(=O)Nc3ccccc3)ccc2O[C@H]1CN(C)Cc1ccc(Oc2ccccc2)cc1,-,.,.,.,-
O=C(Cc1ccccc1)Nc1ccc(NC(=O)c2ccco2)nc1,46.2,-,.,40.3,-
COc1cccc(-c2nnc(-c3ccc(C(F)(F)F)cc3)o2)c1,55,-,.,-,-
Cc1ccnc(NC(=O)CCC(=O)N(CC(=O)NCC2CCCO2)Cc2ccc(F)cc2)c1 (stereo not given),-,-,-,-,91.3
Cc1ccc(-n2c(O)c(C=NCc3ccccn3)c3ccccc3c2=O)cc1,-,-,-,61,-
O=C1CS/C(=N/N=C/c2c[nH]c3ccccc23)N1,.,.,.,-,.
c1ccc2cc(C3OCC4(CCCC4)CO3)ccc2c1,71.2,.,.,-,-
COc1ccc(N2Cc3ccc(OC)c(OC)c3C2=O)cc1,-,-,86.4,-,-
CC(C)NC(=O)N1C[C@H]2[C@@H](c3ccccc31)[C@H](CO)N2C(=O)c1ccccc1,-,.,.,.,-
COc1cccc(-c2nnc(NC(C)=O)o2)c1,-,-,-,-,-
O=c1cc(-c2ccccc2)c2c(O)cc(O)cc2o1,-,-,-,-,-
C[C@H](CO)N1C[C@H](C)[C@@H](CN(C)S(=O)(=O)c2ccccc2)Oc2ccc(NC(=O)NC3CCCCC3)cc2CC1=O,-,.,.,.,-
COc1ccc(CNC(=O)C2CCCN(S(=O)(=O)c3ccc4c(c3)C(C)(C)C(=O)N4C)C2)cc1 (stereo not given),-,-,-,-,-
COc1ccc(OCc2cc(C(=O)N3CCCN(C(C)=O)CC3)no2)c(Cl)c1,-,-,-,-,-
